# Assay results taken from PubChem BioAssay (NCI).
# This is part of a sample that, as a whole, favours compounds with a hit. Of some 79,000 tested, about 15% had one in any assay. Values without a mark were called inactive. Calls of active or inactive are those of the source. Cut-off read from the data, not from the text of the source: active = growth inhibition above about 70%; inactive = the rest.
# Columns and labels:
# [1] = NCI Yeast Anticancer Drug Screen. Data for the rad52 strain (AID 147);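 note: 0% = growth of vehicle-treated control cultures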; settings: S. cerevisiae rad52 mutant growth inhibition, stronger effect = higher value
# Outline: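 Vehicle-treated cultures served as the reference for growth inhibition of compound-exposed yeast bearing a DNA repair mutation.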
# [2] = NCI Yeast Anticancer Drug Screen. Data for the wt1 strain (AID 149);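 note: 0% = growth of vehicle-treated wt1 cultures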; settings: S. cerevisiae wt1 strain (SPY 50644) growth inhibition, stronger effect = higher value
# Outline: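 Readout: yeast growth inhibition, normalised to vehicle controls, in the wt1 strain exposed to test compounds.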
# [3] = NCI Yeast Anticancer Drug Screen. Data for the rad50EPP+ strain (AID 151);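 note: 0% = growth of vehicle-treated control cultures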; settings: S. cerevisiae rad50 mutant strain, stronger effect = higher value
# Outline: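 In this screen, rad50EPP+ yeast were exposed to compounds. Growth inhibition was scored against vehicle-treated controls.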
# [4] = NCI Yeast Anticancer Drug Screen. Data for the mgt1 strain (AID 153); settings: S. cerevisiae mgt1 mutant growth inhibition, stronger effect = higher value
# Outline: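 mgt1 strain exposed; growth vs vehicle control recorded as inhibition.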
# [5] = NCI Yeast Anticancer Drug Screen. Data for the rad50 strain (AID 155);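 note: 0% = growth of vehicle-only cultures of the same strain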; settings: S. cerevisiae rad50 strain growth inhibition, stronger effect = higher value
# Outline: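 Compounds were tested on a yeast strain with an engineered DNA damage repair alteration; the reported value is growth inhibition normalised to vehicle treatment.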
# [6] = NCI Yeast Anticancer Drug Screen. Data for the mec2-1 strain (AID 157); settings: S. cerevisiae mec2-1 strain, stronger effect = higher value
# Outline: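 Vehicle-treated cultures served as reference for growth inhibition of compound-exposed mec2-1 yeast.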
# [7] = NCI Yeast Anticancer Drug Screen. Data for the rad14 strain (AID 159);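 note: 0% = growth of vehicle-treated control cultures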; settings: S. cerevisiae rad14 strain growth inhibition, stronger effect = higher value
# Outline: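 Compound-treated yeast with a defined DNA-repair lesion; growth inhibition normalised to vehicle-treated cultures.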
# [8] = NCI Yeast Anticancer Drug Screen. Data for the sgs1 mgt1 strain (AID 161);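 note: 0% = growth of cultures given vehicle only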; settings: S. cerevisiae sgs1 mgt1 strain, stronger effect = higher value
# Outline: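 Test agents were incubated with a DNA-repair-mutant yeast strain. Growth was then read and compared against vehicle-treated controls.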
# [9] = NCI Yeast Anticancer Drug Screen. Data for the bub3 strain (AID 167); settings: S. cerevisiae bub3 mutant strain, stronger effect = higher value
# Outline: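 Growth of a checkpoint-deficient yeast mutant is measured after compound exposure. Values represent inhibition relative to vehicle.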
# [10] = NCI Yeast Anticancer Drug Screen. Data for the mlh1 strain (AID 171);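 note: 0% = growth of vehicle-treated control cultures of the same strain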; settings: S. cerevisiae mlh1 strain growth inhibition, stronger effect = higher value
# Outline: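 Vehicle-normalised growth inhibition of a repair- or checkpoint-altered yeast strain following compound treatment.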
# [11] = NCI Yeast Anticancer Drug Screen. Data for the sgs1 strain (AID 173);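 note: 0% = growth of vehicle-only control cultures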; settings: S. cerevisiae sgs1 mutant, stronger effect = higher value
# Outline: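 Screen format: yeast with repair or checkpoint alterations, compound exposure, growth read relative to vehicle.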
# [12] = NCI Yeast Anticancer Drug Screen. Data for the mlh1 rad18 strain (AID 175); settings: S. cerevisiae mlh1 rad18 strain growth inhibition, stronger effect = higher value
# Outline: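 Vehicle-treated cultures served as the reference for growth inhibition in a yeast strain carrying DNA damage repair alterations exposed to each compound.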
# [13] = NCI Yeast Anticancer Drug Screen. Data for the rad18 strain (AID 177); settings: S. cerevisiae rad18 mutant growth inhibition, stronger effect = higher value
# Outline: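 Test articles were incubated with altered yeast defective in DNA damage repair. Results are given as inhibition of growth versus vehicle.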
# [14] = NCI Yeast Anticancer Drug Screen. Data for the CLN2oe strain (AID 163);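 note: 0% = growth of vehicle-only control cultures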; settings: S. cerevisiae CLN2oe strain, stronger effect = higher value
# Outline: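 Inhibition relative to vehicle-treated yeast is reported. Cells: strain with genetic alteration in cell-cycle control, grown with compound.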
# [15] = NCI Yeast Anticancer Drug Screen. Data for the cln2 rad14 strain (AID 165);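 note: 0% = growth equal to vehicle treated cultures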; settings: S. cerevisiae cln2 rad14 strain, stronger effect = higher value
# Outline: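 Each compound was tested on cln2 rad14 yeast. Inhibition of growth was calculated against vehicle-exposed controls.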
# [16] = NCI Yeast Anticancer Drug Screen. Data for the wt2 strain (AID 169);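 note: 0% = growth of vehicle-treated yeast cultures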; settings: S. cerevisiae wt2 strain growth inhibition, stronger effect = higher value
# Outline: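 Inhibition of yeast growth was determined after compound treatment, normalised to controls receiving only vehicle.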
# [17] = at 5.0 µM (retest, dose inferred, filed as 0.5)
# [18] = at 50.0 µM (retest, dose inferred, filed as 5.0)
structure (smiles),measurement,setting,value
Cc1ccc2c(c1)C1(C)c3cc(C)ccc3SP1S2 (stereo not drawn),growth inhibition,[1]; at 1.2 µM,20%
same,growth inhibition,[1]; at 3.7 µM,22%
same,growth inhibition,[1]; at 11.0 µM,20%
same,growth inhibition,[1]; at 33.0 µM,51%
same,growth inhibition,[1]; at 100.0 µM,55%
same,growth inhibition,[2]; at 1.2 µM,19%
same,growth inhibition,[2]; at 3.7 µM,9%
same,growth inhibition,[2]; at 11.0 µM,25%
same,growth inhibition,[2]; at 33.0 µM,26%
same,growth inhibition,[2]; at 100.0 µM,36%
same,growth inhibition,[3]; at 1.2 µM,4%
same,growth inhibition,[3]; at 3.7 µM,7%
same,growth inhibition,[3]; at 11.0 µM,17%
same,growth inhibition,[3]; at 33.0 µM,47%
same,growth inhibition,[3]; at 100.0 µM,50%
same,growth inhibition,[4]; at 1.2 µM,10%
same,growth inhibition,[4]; at 3.7 µM,3%
same,growth inhibition,[4]; at 11.0 µM,9%
same,growth inhibition,[4]; at 33.0 µM,37%
same,growth inhibition,[4]; at 100.0 µM,43%
same,growth inhibition,[5]; at 1.2 µM,17%
same,growth inhibition,[5]; at 3.7 µM,11%
same,growth inhibition,[5]; [17],-4%
same,growth inhibition,[5]; at 11.0 µM,18%
same,growth inhibition,[5]; at 33.0 µM,39%
same,growth inhibition,[5]; [18],51%
same,growth inhibition,[5]; at 50.0 µM,71.7% (active)
same,growth inhibition,[5]; at 100.0 µM,54%
same,growth inhibition,[6]; at 1.2 µM,11%
same,growth inhibition,[6]; at 3.7 µM,21%
same,growth inhibition,[6]; [17],-12%
same,growth inhibition,[6]; at 11.0 µM,18%
same,growth inhibition,[6]; at 33.0 µM,30%
same,growth inhibition,[6]; [18],17%
same,growth inhibition,[6]; at 50.0 µM,40.1%
same,growth inhibition,[6]; at 100.0 µM,30%
same,growth inhibition,[7]; at 1.2 µM,0%
same,growth inhibition,[7]; at 3.7 µM,-10%
same,growth inhibition,[7]; at 11.0 µM,-23%
same,growth inhibition,[7]; at 33.0 µM,15%
same,growth inhibition,[7]; at 100.0 µM,29%
same,growth inhibition,[8]; [17],6%
same,growth inhibition,[8]; [18],54%
same,growth inhibition,[8]; at 50.0 µM,63%
same,growth inhibition,[9]; at 1.2 µM,23%
same,growth inhibition,[9]; at 3.7 µM,18%
same,growth inhibition,[9]; [17],-3%
same,growth inhibition,[9]; at 11.0 µM,20%
same,growth inhibition,[9]; at 33.0 µM,22%
same,growth inhibition,[9]; [18],59%
same,growth inhibition,[9]; at 50.0 µM,42.8%
same,growth inhibition,[9]; at 100.0 µM,42%
same,growth inhibition,[10]; at 1.2 µM,-5%
same,growth inhibition,[10]; at 3.7 µM,-22%
same,growth inhibition,[10]; at 11.0 µM,-3%
same,growth inhibition,[10]; at 33.0 µM,26%
same,growth inhibition,[10]; at 100.0 µM,39%
same,growth inhibition,[11]; at 1.2 µM,6%
same,growth inhibition,[11]; at 3.7 µM,4%
same,growth inhibition,[11]; at 11.0 µM,18%
same,growth inhibition,[11]; at 33.0 µM,46%
same,growth inhibition,[11]; at 100.0 µM,51%
same,growth inhibition,[12]; [17],4%
same,growth inhibition,[12]; [18],74% (active)
same,growth inhibition,[12]; at 50.0 µM,46.9%
same,growth inhibition,[13]; at 1.2 µM,8%
same,growth inhibition,[13]; at 3.7 µM,-3%
same,growth inhibition,[13]; at 11.0 µM,7%
same,growth inhibition,[13]; at 33.0 µM,27%
same,growth inhibition,[13]; at 100.0 µM,52%
CNC(=O)OCC1C2=C(C(=O)C(C)=C(N)C2=O)N2CC3C(N3C)C12OC (stereo not drawn),growth inhibition,[1]; at 1.2 µM,8%
same,growth inhibition,[1]; at 3.7 µM,50%
same,growth inhibition,[1]; at 11.0 µM,52%
same,growth inhibition,[1]; at 33.0 µM,49%
same,growth inhibition,[1]; at 100.0 µM,72% (active)
same,growth inhibition,[2]; at 1.2 µM,-2%
same,growth inhibition,[2]; at 3.7 µM,4%
same,growth inhibition,[2]; at 11.0 µM,4%
same,growth inhibition,[2]; at 33.0 µM,2%
same,growth inhibition,[2]; at 100.0 µM,17%
same,growth inhibition,[3]; at 1.2 µM,0%
same,growth inhibition,[3]; at 3.7 µM,10%
same,growth inhibition,[3]; at 11.0 µM,22%
same,growth inhibition,[3]; at 33.0 µM,30%
same,growth inhibition,[3]; at 100.0 µM,41%
same,growth inhibition,[5]; at 1.2 µM,-12%
same,growth inhibition,[5]; at 3.7 µM,6%
same,growth inhibition,[5]; [17],37%
same,growth inhibition,[5]; at 11.0 µM,15%
same,growth inhibition,[5]; at 33.0 µM,22%
same,growth inhibition,[5]; [18],63%
same,growth inhibition,[5]; at 50.0 µM,51.6%
same,growth inhibition,[5]; at 100.0 µM,52%
same,growth inhibition,[6]; at 1.2 µM,-14%
same,growth inhibition,[6]; at 3.7 µM,2%
same,growth inhibition,[6]; [17],20%
same,growth inhibition,[6]; at 11.0 µM,-1%
same,growth inhibition,[6]; at 33.0 µM,16%
same,growth inhibition,[6]; [18],61%
same,growth inhibition,[6]; at 50.0 µM,55%
same,growth inhibition,[6]; at 100.0 µM,49%
same,growth inhibition,[7]; at 1.2 µM,-18%
same,growth inhibition,[7]; at 3.7 µM,-9%
same,growth inhibition,[7]; at 11.0 µM,0%
same,growth inhibition,[7]; at 33.0 µM,14%
same,growth inhibition,[7]; at 100.0 µM,46%
same,growth inhibition,[8]; [17],30%
same,growth inhibition,[8]; [18],64%
same,growth inhibition,[8]; at 50.0 µM,42.1%
same,growth inhibition,[14]; at 1.2 µM,20%
same,growth inhibition,[14]; at 3.7 µM,22%
same,growth inhibition,[14]; at 11.0 µM,17%
same,growth inhibition,[14]; at 33.0 µM,35%
same,growth inhibition,[14]; at 100.0 µM,37%
same,growth inhibition,[15]; [17],10%
same,growth inhibition,[15]; [18],44%
same,growth inhibition,[15]; at 50.0 µM,43.1%
same,growth inhibition,[9]; at 1.2 µM,1%
same,growth inhibition,[9]; at 3.7 µM,-4%
same,growth inhibition,[9]; [17],20%
same,growth inhibition,[9]; at 11.0 µM,-5%
same,growth inhibition,[9]; at 33.0 µM,9%
same,growth inhibition,[9]; [18],43%
same,growth inhibition,[9]; at 50.0 µM,29.4%
same,growth inhibition,[9]; at 100.0 µM,23%
same,growth inhibition,[16]; at 1.2 µM,-33%
same,growth inhibition,[16]; at 3.7 µM,-40%
same,growth inhibition,[16]; at 11.0 µM,-39%
same,growth inhibition,[16]; at 33.0 µM,-5%
same,growth inhibition,[16]; at 100.0 µM,21%
same,growth inhibition,[10]; at 1.2 µM,-17%
same,growth inhibition,[10]; at 3.7 µM,-4%
same,growth inhibition,[10]; at 11.0 µM,-6%
same,growth inhibition,[10]; at 33.0 µM,14%
same,growth inhibition,[10]; at 100.0 µM,39%
same,growth inhibition,[11]; at 1.2 µM,4%
same,growth inhibition,[11]; at 3.7 µM,8%
same,growth inhibition,[11]; at 11.0 µM,18%
same,growth inhibition,[11]; at 33.0 µM,29%
same,growth inhibition,[11]; at 100.0 µM,54%
same,growth inhibition,[12]; [17],63%
same,growth inhibition,[12]; [18],92% (active)
same,growth inhibition,[12]; at 50.0 µM,67.4%
same,growth inhibition,[13]; at 1.2 µM,12%
same,growth inhibition,[13]; at 3.7 µM,13%
same,growth inhibition,[13]; at 11.0 µM,39%
same,growth inhibition,[13]; at 33.0 µM,73% (active)
same,growth inhibition,[13]; at 100.0 µM,86% (active)
